Hits are enriched below; roughly 2.4% of the tested compounds scored in any of these assays.
D2 antag: antagonists of human D2 dopamine receptor; inhibition, % at 10 µM; HEK293 TREx D2 cells, calcium flux, dopamine EC80; AID 485344; hit rate 2% among 340,000; in the data active = inhibition above about 30%; inactive = below that, where a call was filed; also: 0% is about no effect
Target sequence (P14416 whole entry, looked up): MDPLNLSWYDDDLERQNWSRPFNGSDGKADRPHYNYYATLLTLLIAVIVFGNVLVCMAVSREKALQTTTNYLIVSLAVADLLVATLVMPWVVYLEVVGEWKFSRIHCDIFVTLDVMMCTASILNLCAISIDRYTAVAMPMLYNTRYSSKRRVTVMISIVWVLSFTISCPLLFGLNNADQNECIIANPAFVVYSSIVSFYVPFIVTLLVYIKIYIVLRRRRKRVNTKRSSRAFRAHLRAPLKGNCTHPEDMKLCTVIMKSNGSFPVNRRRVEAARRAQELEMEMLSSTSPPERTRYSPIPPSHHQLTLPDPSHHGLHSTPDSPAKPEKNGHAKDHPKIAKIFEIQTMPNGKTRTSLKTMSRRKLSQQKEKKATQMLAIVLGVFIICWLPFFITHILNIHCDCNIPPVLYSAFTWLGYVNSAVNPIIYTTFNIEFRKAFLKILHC
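Tetracycline-induced HEK293 TREx cells expressing D2 receptor forced-coupled to calcium signalling, loaded with no-wash calcium dye. Compounds added and calcium flux read 180 s, then dopamine added at EC80 and read a further 180 s.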
D2 ag-1: agonists of human D2 dopamine receptor; P14416; HEK293 T-REx D2 cells, calcium flux agonist mode; activation, % at 2 µM; hit rate 0.53% among 340,000; AID 485358;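 active = activation over 3 SD above normal in the single-dose calcium agonist read, cut at about 30% in these data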; also: 0% is about no effect
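Calcium-flux readout, 1 cycle/sec over 180 s following compound pin transfer, in inducible HEK293 Trex D2 cells (force-coupled); dopamine controls included. Positive calcium responses during this window marked compounds as potential agonists.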
D2 PAM-1: positive allosteric modulators of human D2 dopamine receptor. P14416. HEK293 T-REx D2, calcium flux, EC20 dopamine potentiation. potentiation, % at 10 µM. hit rate 0.34% among 340,000;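 active = potentiation over 3 SD above the plate norm, cut at about 30% in these data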; also: 0% is about no effect
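Calcium flux readout, no-wash dye, 1 read/s. Inducible HEK293 Trex D2 line, overnight 30 C. Compound alone 180 s (agonist flags), then EC20 dopamine, another 180 s to score potentiation.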
D2 ag-2: human D2 receptor agonism in beta-arrestin assay | P14416 | DiscoveRx PathHunter D2 beta-arrestin, luminescence, 90 min; 100% = 57 uM dopamine signal | activation, % (concentration not given with the values) | hit rate 0.084% among 360,000 | AID 624465; in the data active = activation above about 40%; inconclusive = between about 15% and that limit
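Agonist mode: compounds alone added to overnight-plated D2 PathHunter cells for 90 min at 37 C, with 57 uM final dopamine (EC100) defining full response. Beta-arrestin recruitment detected by chemiluminescent reagent, read after 1 h at ambient temperature.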
D2 PAM-2: positive allosteric modulators of human D2 dopamine receptor; P14416; DiscoveRx D2 beta-arrestin cells, luminescence, 90 min; 100% = 57 uM dopamine signal; potentiation, % (concentration not given with the values); hit rate 0.23% among 360,000; AID 624464; in the data active = potentiation above about 50%; inconclusive = mostly about 30% to 49%
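PathHunter D2 cells, attached overnight at 37 deg C, received compound in DMSO plus dopamine at EC20 (50 nM final) for 90 min at 37 deg C. Beta-arrestin recruitment was read as luminescence after 1 h with detection reagent at ambient temperature.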
Numbers without * were called inactive; ? = inconclusive; . = no result given.

SMILES	D2 antag	D2 ag-1	D2 PAM-1	D2 ag-2	D2 PAM-2
N#CCSc1nc2ccccc2c2nc3ccccc3n12	33*	3	5	0	-6
COc1ccccc1NC(=O)CSc1oc(-c2cccs2)nc1S(=O)(=O)c1ccccc1	.	1	-11	.	.
Fc1ccc(N2CCN(Cc3nnc(-c4ccccc4Cl)o3)CC2)cc1	.	0	-8	.	.
OC(CNCC1COc2ccccc2O1)COCc1cccs1 (stereo unspecified)	31*	0	-35	-3	-14
CC1Cc2ccccc2N1C(=O)C12CCC(C)(C(=O)C1)C2(C)C (stereo unspecified)	32*	1	.	0	-15
O=C(Nc1nncs1)c1ccc(Br)c(S(=O)(=O)N2CCCC2)c1	56*	0	-2	-2	-3
C/C(=N\OC(=O)c1c(-c2ccccc2Cl)noc1C)c1ccncc1	3	0	-4	-4	-7
COc1ccc(-c2cc(C(=O)NCCc3ccc(OC)c(OC)c3)c3ccccc3n2)cc1	.	0	1	.	.
COc1cccc(OCC(=O)O)c1	3	0	40*	0	3
Cc1ccc(NC(=O)c2nc[nH]c2C(=O)N2CCc3ccccc3C2)cc1	63*	0	-25	-3	-21
CN(CCNC(=O)CCCOc1cc(=O)n(C)c2ccccc12)Cc1ccccc1	47*	0	.	-4	-8
COC(=O)c1cc2sccc2n1Cc1nc(-c2ccc(C)cc2)oc1C	.	0	18	.	.
COC(=O)C(C(C)=O)C1=C/C(=N\S(=O)(=O)c2ccc(C)cc2)c2ccccc2C1=O (stereo unspecified)	-4	1	-4	8	50*
CN1C(=O)/C(=C/c2ccc(OC(=O)c3ccco3)cc2)SC1=S	-13	-3	2	0	-21
CCCCSCCCNC(=O)C1CCN(Cc2nc(-c3ccc(CC)cc3)oc2C)CC1	.	0	1	.	.
COc1ccccc1N1CCN(C2CCN(C(=O)COc3ccccc3)CC2)CC1	90*	27	-22	1	-32
O=C(CCCC(=O)OCC(=O)c1ccc(F)cc1)Nc1cc(C(F)(F)F)ccc1Cl	47*	1	-20	-4	0
Fc1ccc(N2CCN(Cc3cnc(Cl)s3)CC2)cc1	-12	39*	-12	-1	-14
Cc1cc(N2CCN(C)CC2)nc2ccc(NC(=O)Nc3ccccc3Cl)cc12	.	-1	3	.	.
COc1cc(NC(=O)Cn2cc(C(=O)c3ccc(F)cc3)c(=O)c3ccc(C)nc32)cc(OC)c1	.	-1	-11	.	.
COc1cc(OC)c(NC(=O)c2cc(C(C)=O)n3ccccc23)cc1Cl	.	0	2	.	.
CN(C)c1ccc(N=Cc2cccn2C)cc1	-23	0	31*	6	-20
O=C(CSc1nnc(-c2ccccc2)c(-c2ccccc2)n1)N1CCc2ccccc21	69*	-1	-2	0	-4
Cc1ccc(C(=O)NCCSC(C)(C)C)cc1	3	0	-4	-2	-6
O=C(c1n[nH]c2ccccc12)N1CCOCC1	39*	1	-12	0	-5
SMILES	D2 antag	D2 ag-1	D2 PAM-1	D2 ag-2	D2 PAM-2
COc1cc(CN(C(=O)COc2ccccc2)c2ccccn2)cc(OC)c1OC	.	1	14	.	.
CCN=c1scc(C)n1/N=C/c1cc(Br)c(O)c(Br)c1	-18	0	-4	-2	-1
CN(C(=O)c1nn(C)c2c1COc1ccccc1-2)c1cccc(C(F)(F)F)c1	.	0	-1	.	.
CC1CC(C)CN(CCCNC(=O)C2CCCN(c3ncnc4c3nc3n4CCCCC3)C2)C1 (stereo unspecified)	34*	-1	-15	2	-18
Cn1c(SCc2ccc(Br)cc2)nc2ccccc2c1=O	-1	1	-2	4	4
O=C(COC(=O)c1cc[n+]([O-])cc1)Nc1ccc(SC(F)F)cc1	31*	1	-5	-1	0
O=C(NCc1ccccc1Br)c1ccc(-n2cnc3cccnc32)cc1	.	.	7	.	.
COc1ccccc1/C=N\Nc1cn[nH]c(=O)c1Cl	30*	-2	0	0	-3
O=C1CN(O)C=C2N=c3ccccc3=C2N1c1ccc([N+](=O)[O-])cc1	24	1	16	0	103*
O=C(c1cccc(S(=O)(=O)N2CCOCC2)c1)N1CCN(S(=O)(=O)c2cccs2)CC1	42*	4	-1	-3	-6
COc1ccc2c(c1)c1nc3ccccc3nc1n2CCCN1C(=O)c2ccccc2C1=O	0	1	13	0	-7
CCN1CCCC1CNC(=O)c1cc2c(OC)cccc2[nH]1 (stereo unspecified)	.	.	.	-3	-24
O=S(=O)(NCCc1ccc(F)cc1)c1cc(C(F)(F)F)ccc1Br	.	.	.	-1	.
Cc1oc2c(c1C(=O)c1ccccc1)C(=O)C(=O)c1ccccc1-2	-27	3	0	?	12
CCN1C(=O)C(CC(=O)Nc2ccc(OC)cc2)N(CCCN2CCN(c3ccc(F)cc3)CC2)C1=S (stereo unspecified)	57*	-1	.	14	7
COc1ccc(C(=O)C2CCCN(C/C=C/c3ccccc3OC)C2)c(OC)c1 (stereo unspecified)	86*	-1	-22	-2	-8
Cc1ccc(CNC(=O)CN(c2cc(C)cc(C)c2)S(=O)(=O)c2c(C)noc2C)cc1	.	0	.	.	.
CCC(=O)NNc1nc2c(F)cc(F)cc2s1	40*	1	5	1	1
O=C(CS(=O)(=O)Cc1ccccc1)Nc1ccc(Cl)cn1	52*	1	0	-2	-8
O=C(COc1ccccc1Cl)N(Cc1ccco1)Cc1ccco1	.	0	-2	.	.
COc1ccc(C(CNC(=O)CSc2ccccc2F)N2CCOCC2)cc1 (stereo unspecified)	3	2	12	-1	-5
COc1ccc(S(=O)(=O)N2CCN(Cc3ccc4c(c3)OCO4)CC2)c2ccccc12	31*	0	-10	-3	-5
CCC(=O)N1CCN=C1SCc1ccc(Cl)cc1	5	0	30*	-1	-9
COc1ccccc1CN1CCC(CNS(=O)(=O)c2cc(-c3onc(C)c3C)ccc2OC)CC1	33*	-1	10	-3	-30
COc1cc(CN(C(=O)c2ccc(C)cc2)c2ccccn2)cc(OC)c1OC	.	0	12	.	.
O=C(NCc1cccnc1)c1ccc(-c2ccccc2[N+](=O)[O-])o1	85*	-2	-20	2	-13
CC(C)(C)OC(=O)N1CCC(c2c(C(=O)Nc3ccc4c(c3)OCO4)cnn2-c2ccc(F)cc2F)CC1	.	-1	-9	.	.
